Assay outcomes from PubChem BioAssay.
Most compounds without a hit are left out; they make up all but 4.6% or so of the library.
V-ATPase pHluor: alters yeast V-ATPase proton transport; S. cerevisiae, pHLuorin cytosolic pH fluorescence; hit rate 0.37% among 350,000; AID 504577; response, % at 10 µM; in the data active means response mostly above about 7.3%, no sharp cut-off; inactive means mostly below about 5.4%; further: actives read high
tim23-1 inh: growth inhibitors of tim23-1 mutant yeast | S. cerevisiae tim23-1 growth, BacTiter-Glo luminescence, 24 h | inhibition, % at 20 µM | AID 463212 | hit rate 1.3% among 330,000;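 active means growth inhibition of the mutant yeast at or above 50%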;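 further: temperature-sensitive mutant grown at 25 °C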
tim10-1 inh: growth inhibitors of tim10-1 mutant yeast. S. cerevisiae tim10-1 ts strain growth, BacTiter-Glo, 24 h. inhibition, % at 20 µM. hit rate 2.2% among 330,000. AID 463190;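 active means inhibition of at least 40%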;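 further: mutant grown at 25 °C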
SKKanGAS inh: inhibitors of SKKanGAS S. pyogenes growth in kanamycin (SK-promoter or general growth effect); BacTiter-Glo, 6 h; inhibition, % at 7.5 µM; hit rate 1.3% among 300,000; AID 1662;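 active means mean replicate score, as percent of positive control median, at least 50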;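 further: strain carries kanamycin resistance gene driven by streptokinase promoter and grows in 40 µg/ml kanamycin; loss of luminescence reflects streptokinase promoter inhibition or plain growth inhibition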
PfHsp90 yeast 2: inhibits growth of yeast expressing Plasmodium falciparum Hsp90; S. cerevisiae expressing PfHsp90, BacTiter-Glo ATP, 48 h; yeast lacking PDR1 and PDR3 efflux regulators; inhibition, % at 9.4 µM; hit rate 0.32% among 310,000; AID 504621;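 active means every replicate shows inhibition above about 80%, whatever the replicate mean, limit read from the data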
TIM10 inh: inhibits growth of TIM10 yeast strain | inhibition, % at 10 µM | hit rate 1.4% among 330,000 | S. cerevisiae TIM10 strain growth, BacTiter-Glo luminescence, 24 h | AID 463195;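 active means inhibition of 40% or more at the single tested concentration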;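 further: wild-type TIM10 isogenic control strain grown at permissive 25 °C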
tim10-1 conf: confirmation of tim10-1 mutant yeast growth inhibitors; shares compounds with tim10-1 inh; S. cerevisiae tim10-1 ts strain growth, BacTiter-Glo, 24 h; inhibition, % at 20 µM; hit rate 56% among 7,400;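 active means inhibition of yeast growth at or above a set limit in either of two repeat tests at 20 µM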;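 further: tim10-1 mutant grown at permissive 25 °C to find synthetic lethal compounds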
tim10 confirm: TIM10 yeast growth inhibition, confirmed; shares compounds with TIM10 inh; S. cerevisiae tim10 strain growth, BacTiter-Glo luminescence, 24 h; inhibition, % at 10 µM; hit rate 63% among 4,600; AID 463215;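 active means inhibition of yeast growth at or above a set limit in either of two replicates at 10 µM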; further: this counterscreen used the strain with wild-type TIM10
Each line names hits and unclear results; the compound was inactive in the other large screens (follow-up assays come after a bar, where shown).

Cc1nc(-c2ccc(S(=O)(=O)NCc3cccnc3)s2)cs1	none
CNC(=S)NNC(=O)c1noc(C)c1C(=O)N1CCN(C(c2ccccc2)c2ccccc2)CC1	none
COc1ccccc1/C=C/CN1CCCC(CCC(=O)NCc2ccccc2F)C1 (stereo not drawn)	tim10-1 inh 52, TIM10 inh 43 | tim10-1 conf 36 | tim10 confirm inactive
CC1(CNC(=O)C(=O)NCC2(C)CO2)CO1 (stereo not drawn)	none (no result: tim23-1 inh, tim10-1 inh, SKKanGAS inh, TIM10 inh)
Cc1cccc(/C=C2\Oc3cc(OS(C)(=O)=O)ccc3C2=O)c1	tim10-1 inh 47, TIM10 inh 43 | tim10-1 conf 37 | tim10 confirm inactive
CCOC(=O)C1CCCN(S(=O)(=O)c2cnc(Cl)c(Br)c2)C1 (stereo not drawn)	none
CC(C)CN1C(=O)/C(=C/c2cccs2)NC1=S	tim10-1 inh 43, TIM10 inh 48 | tim10-1 conf inactive | tim10 confirm 40
CCOC(=O)/C=C/C(=O)OCC(=O)Nc1ccc(OC)c(Cl)c1	tim10-1 inh 53, TIM10 inh 44 | tim10-1 conf 41 | tim10 confirm 36
COc1ccc(/C=C2\CCCC(C(=O)C(F)(F)F)=C2O)cc1	none
CCOC(=O)NS(=O)(=O)c1ccc(CCNC(=O)c2cc(C)on2)cc1	none
O=C(N/N=C/c1ccccn1)c1cc([N+](=O)[O-])cc([N+](=O)[O-])c1	tim10-1 inh 42, TIM10 inh 48 | tim10-1 conf inactive | tim10 confirm inactive
CCn1c2c(c3cc(Br)ccc31)CCC/C2=N\O	tim10-1 inh 66, TIM10 inh 54 | tim10-1 conf 39 | tim10 confirm 34
Cn1cc(S(=O)(=O)N2CCNCC2)cc1C(N)=O	none (no result: SKKanGAS inh)
FC(F)(F)c1cc(-c2ccccc2)nc(N2CCOCC2)n1	none
COc1cc(Nc2c3ccccc3nc3ccccc23)cc(OC)c1OC	tim10-1 inh 78, TIM10 inh 60 | tim10-1 conf 76 | tim10 confirm 38
O=[N+]([O-])c1cc(S(=O)(=O)C(F)(F)F)ccc1Sc1nc2ccccc2s1	tim10-1 inh 45, SKKanGAS inh 89, PfHsp90 yeast 2 109, TIM10 inh 55 | tim10-1 conf 74 | tim10 confirm 75
O=C(c1ccc([N+](=O)[O-])s1)N1CCCc2ccccc21	tim10-1 inh 54, TIM10 inh 40 | tim10-1 conf 49 | tim10 confirm 51
CCCC[C@@H]1CCCO[C@@](C(=O)NCc2ccccn2)(C(F)(F)F)C1	none
O=C1C(=Cc2cccs2)Oc2ccccc21	none (no result: tim23-1 inh, tim10-1 inh, SKKanGAS inh, TIM10 inh)
O=C(Nc1ccc(Cl)c([N+](=O)[O-])c1)ONC1=NCCCCC1	tim10-1 inh 78, TIM10 inh 54 | tim10-1 conf 77 | tim10 confirm 46
COc1ccccc1OCc1ccc(C(=O)Nc2ccccc2F)cc1	none
Cc1cc2ccccn2c1C(=O)c1ccc([N+](=O)[O-])o1	V-ATPase pHluor 11, tim10-1 inh 46, TIM10 inh 77 (no result: PfHsp90 yeast 2) | tim10-1 conf inactive | tim10 confirm 91
Cc1noc(C)c1C(=O)NC1=NCCS1	none
COc1ccc(-c2cc(C(=O)N3CCCC3)no2)cc1	none
CCOC(=O)CSC1=NC(=O)/C(=C\c2ccc(OC(C)=O)cc2)S1	tim10-1 inh 69, TIM10 inh 51 | tim10-1 conf 69 | tim10 confirm 63
CCC(=O)Nc1cccc(C(=O)/C=C/c2cccs2)c1	tim10-1 inh 46, TIM10 inh 42 | tim10-1 conf inactive | tim10 confirm inactive
CCN1CCN(c2ccc(Nc3ccnc4ccccc34)cc2)CC1	none (no result: SKKanGAS inh)
Cc1cc(C)c(C(=O)/C=C/c2cccc3ccccc23)c(=O)[nH]1	tim10-1 inh 43, TIM10 inh 41 | tim10-1 conf 38 | tim10 confirm inactive
O=C(NCc1ccccn1)C1CCN(C2CCN(Cc3cccc(F)c3)CC2)CC1	none (no result: tim23-1 inh, tim10-1 inh, SKKanGAS inh, PfHsp90 yeast 2, TIM10 inh)
O=C(Nc1nc2ccc(F)cc2s1)c1cccc(S(=O)(=O)N2CCc3ccccc32)c1	tim10-1 inh 40, TIM10 inh 50 | tim10-1 conf inactive | tim10 confirm inactive
CNC(=S)NN=C(C)CCCC(C)=NNC(=S)NC	none (no result: tim23-1 inh, tim10-1 inh, SKKanGAS inh, TIM10 inh)
CCOC(=O)c1ccc(NC(=O)CC2Sc3ncnn3C2=O)cc1 (stereo not drawn)	tim10-1 inh 61, TIM10 inh 75 (no result: PfHsp90 yeast 2) | tim10-1 conf 58 | tim10 confirm 58
COc1cc2oc(=O)cc(-c3ccc(-c4ccc(CO)cc4)cc3)c2c(OC)c1OC	none (no result: SKKanGAS inh)
NC(=O)/C=C\C(=O)Nc1cccc(C(F)(F)F)c1	tim10-1 inh 61, PfHsp90 yeast 2 97, TIM10 inh 56 | tim10-1 conf 55 | tim10 confirm 66
CCc1ccc(/C=N/n2c(C)cc(C)c(C#N)c2=O)cc1	none
COCCNC(=S)Nc1cc(OC)c(OC)cc1C#N	none (no result: tim23-1 inh, tim10-1 inh, TIM10 inh)
CS(=O)(=O)c1ccc(-c2nnc(NC(=O)c3ccco3)o2)cc1	none (no result: PfHsp90 yeast 2)
CS(=O)(=O)c1ccc(Sc2nc3ccccc3s2)c([N+](=O)[O-])c1	tim10-1 inh 46, TIM10 inh 42 | tim10-1 conf 38 | tim10 confirm inactive
O=C(Nc1cc(Br)c(O)c(Br)c1)c1cccc(NC(=O)c2ccco2)c1	none
CCCC(=O)Nc1ccc(-c2nc3cc(C)ccc3o2)cc1	tim10-1 inh 44, TIM10 inh 55 | tim10-1 conf 32 | tim10 confirm 52
CCC1=C(c2ccc(OC)cc2)CCC(C(=O)O)C1C (stereo not drawn)	none (no result: tim23-1 inh, tim10-1 inh, SKKanGAS inh, TIM10 inh)
S=c1[nH]nc(-c2ccc(Br)cc2)n1Cc1ccccc1	tim10-1 inh 42, TIM10 inh 46 | tim10-1 conf inactive | tim10 confirm 45
CCCCc1nnc(NC(=O)CSCc2cc(=O)n3cc(C)sc3n2)s1	none
CC(C)(C)OC(=O)N[C@H]1C=C[C@@H](OC(=O)CC(=O)OCC(F)(F)F)C1	none (no result: SKKanGAS inh)
CCN1CCN(CCCNC(=O)c2ccc(NC(=O)C3=C(C)OCCS3)cc2)CC1	none
COc1ccc(OC)c(CNC(=O)CCC(=O)N2Cc3cccc(OC)c3Oc3ncccc32)c1	none
